The panel holds about 83,000 compounds, 20% with a hit somewhere; the sample as a whole holds those more often.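 Each cell line was grown in a 96-well plate and treated with one concentration of compound for 48 hours. Values below 10 were considered active.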 Activity calls are given as the source filed them.
How the values were obtained:
Assay in all cases: NCI-60 one-dose screen, 48 h (100 = growth as untreated, 0 = no growth, -100 = all killed)
Details in all cases: 10 µM unless noted
SR leukemia = tested on: SR leukemia
RPMI-8226 leukemia = tested on: RPMI-8226 leukemia
OVCAR-8 ovarian = tested on: OVCAR-8 ovarian
OVCAR-5 ovarian = tested on: OVCAR-5 ovarian
OVCAR-4 ovarian = tested on: OVCAR-4 ovarian
SK-OV-3 ovarian = tested on: SK-OV-3 ovarian
IGROV1 ovarian = tested on: IGROV1 ovarian
OVCAR-3 ovarian = tested on: OVCAR-3 ovarian
HS 578T breast = tested on: HS 578T breast
NCI/ADR-RES ovarian = tested on: NCI/ADR-RES ovarian
T-47D breast = tested on: T-47D breast
BT-549 breast = tested on: BT-549 breast
MDA-MB-435 melanoma = tested on: MDA-MB-435 melanoma
SW-620 colon = tested on: SW-620 colon
MCF7 breast = tested on: MCF7 breast
HCT-116 colon = tested on: HCT-116 colon
HCC-2998 colon = tested on: HCC-2998 colon
KM12 colon = tested on: KM12 colon

Measured: growth

CC(Oc1ccc(C(=O)O)cc1C(F)(F)F)c1ccc(Oc2ccccc2)cn1 (stereo not drawn)
inactive: SR leukemia 71.7% | RPMI-8226 leukemia 99.9% | OVCAR-8 ovarian 96.6% | OVCAR-5 ovarian 102% | OVCAR-4 ovarian 106% | SK-OV-3 ovarian 124% | IGROV1 ovarian 98.4% | OVCAR-3 ovarian 104% | HS 578T breast 99.6% | NCI/ADR-RES ovarian 75.2% | T-47D breast 100% | BT-549 breast 89.1% | MDA-MB-435 melanoma 77.4% | SW-620 colon 103% | MCF7 breast 89.5% | HCT-116 colon 103% | HCC-2998 colon 108% | KM12 colon 92.2%

Cn1c2ccccc2c2c3c(c4c5ccccc5n(C)c4c21)C(=O)OC3
inactive: SR leukemia 83.9% | RPMI-8226 leukemia 89.9% | OVCAR-8 ovarian 98.6% | OVCAR-5 ovarian 95.9% | OVCAR-4 ovarian 96.9% | SK-OV-3 ovarian 100% | IGROV1 ovarian 78% | OVCAR-3 ovarian 102% | HS 578T breast 97.4% | NCI/ADR-RES ovarian 95.5% | T-47D breast 95.2% | BT-549 breast 97.2% | MDA-MB-435 melanoma 103% | SW-620 colon 88% | MCF7 breast 92.1% | HCT-116 colon 93.8% | HCC-2998 colon 99.7% | KM12 colon 97.2%

Nc1c(C(=O)Nc2ccnc3ccccc23)sc2nc3c(cc12)CN(Cc1ccccc1)CC3
inactive: SR leukemia 35.5% | RPMI-8226 leukemia 38.8% | OVCAR-8 ovarian 69.5% | OVCAR-5 ovarian 94.1% | OVCAR-4 ovarian 78.6% | SK-OV-3 ovarian 98.9% | IGROV1 ovarian 86.4% | OVCAR-3 ovarian 85.1% | HS 578T breast 89.9% | NCI/ADR-RES ovarian 69.2% | T-47D breast 38.5% | BT-549 breast 30.8% | MDA-MB-435 melanoma 73.6% | SW-620 colon 95.3% | MCF7 breast 68.9% | HCT-116 colon 45% | HCC-2998 colon 103% | KM12 colon 79.7%

CCCCCCNC(=O)Oc1ccc(/C(=C(\C)c2ccccc2)c2ccc(OCCN3CCCCC3)cc2)cc1
active: SR leukemia -8.47%
inactive: RPMI-8226 leukemia 39.6% | OVCAR-8 ovarian 76.6% | OVCAR-5 ovarian 93.9% | OVCAR-4 ovarian 71% | SK-OV-3 ovarian 71.8% | IGROV1 ovarian 63.7% | OVCAR-3 ovarian 66.9% | HS 578T breast 76.3% | NCI/ADR-RES ovarian 63.1% | T-47D breast 30.1% | BT-549 breast 64.2% | MDA-MB-435 melanoma 68.2% | SW-620 colon 34.1% | MCF7 breast 12.7% | HCT-116 colon 33.9% | HCC-2998 colon 76.6% | KM12 colon 49.2%

O=C(CCN1CCCC1)Nc1ccc2c(NCCCc3ccccc3)c3ccccc3nc2c1
inactive: OVCAR-5 ovarian 32.1% | SK-OV-3 ovarian 13% | IGROV1 ovarian 11.7% | HS 578T breast 27.4% | NCI/ADR-RES ovarian 91.2% | T-47D breast 11.6% | BT-549 breast 47.7%
active: SR leukemia -22.3% | RPMI-8226 leukemia -36.6% | OVCAR-8 ovarian 9.97% | OVCAR-4 ovarian -18.6% | OVCAR-3 ovarian -70.7% | MDA-MB-435 melanoma -87.8% | SW-620 colon -63.3% | MCF7 breast -44.3% | HCT-116 colon -63.5% | HCC-2998 colon 2.16% | KM12 colon -10%

Cc1cc(C(=O)/C=C/c2ccc[nH]2)ccc1-n1ccc(C(F)(F)F)n1
active: RPMI-8226 leukemia -40.1% | OVCAR-3 ovarian 4.46% | BT-549 breast -35% | KM12 colon -14%
inactive: SR leukemia 28.4% | OVCAR-8 ovarian 85.6% | OVCAR-5 ovarian 95.8% | OVCAR-4 ovarian 74.7% | SK-OV-3 ovarian 129% | IGROV1 ovarian 92.3% | HS 578T breast 94.3% | NCI/ADR-RES ovarian 89.3% | T-47D breast 85% | MDA-MB-435 melanoma 97.4% | SW-620 colon 96.6% | MCF7 breast 82.7% | HCT-116 colon 88.5% | HCC-2998 colon 108%

c1ccc2cc(Cn3c(-c4cccc5ccccc45)[n+](Cc4ccc5ccccc5c4)c4c5ccccc5c5ccccc5c43)ccc2c1
inactive: NCI/ADR-RES ovarian 17.7%
active: SR leukemia -56% | RPMI-8226 leukemia -38.7% | OVCAR-8 ovarian -67% | OVCAR-5 ovarian -76.7% | OVCAR-4 ovarian -80% | SK-OV-3 ovarian -79.4% | IGROV1 ovarian -71.8% | OVCAR-3 ovarian -89.4% | HS 578T breast -42.1% | T-47D breast -70.8% | BT-549 breast -70.5% | MDA-MB-435 melanoma -83.7% | SW-620 colon -78.2% | MCF7 breast -64.7% | HCT-116 colon -73.5% | HCC-2998 colon -84.7% | KM12 colon -82.2%

COc1cc2c(c(OC)c1OC)CCC(c1cccc(NC(=O)c3cccc(Br)c3)c1)O2 (stereo not drawn)
inactive: SR leukemia 84.2% | RPMI-8226 leukemia 78.2% | OVCAR-8 ovarian 93.6% | OVCAR-5 ovarian 98.5% | OVCAR-4 ovarian 83.5% | SK-OV-3 ovarian 84% | IGROV1 ovarian 85% | OVCAR-3 ovarian 97.3% | HS 578T breast 84.1% | NCI/ADR-RES ovarian 91.8% | T-47D breast 72.5% | BT-549 breast 103% | MDA-MB-435 melanoma 87.4% | SW-620 colon 93.2% | MCF7 breast 89% | HCT-116 colon 72.2% | HCC-2998 colon 99.7% | KM12 colon 95.2%

Oc1ccc(C(c2ccc(O)cc2)c2ccc(Br)cn2)cc1
inactive: SR leukemia 104% | RPMI-8226 leukemia 119% | OVCAR-5 ovarian 78.4% | SK-OV-3 ovarian 65.4% | IGROV1 ovarian 11.8% | MDA-MB-435 melanoma 100% | SW-620 colon 102% | HCT-116 colon 19.4% | KM12 colon 16%
active: OVCAR-8 ovarian 2.17% | OVCAR-4 ovarian -38.1% | OVCAR-3 ovarian -37.4% | HS 578T breast -35.6% | NCI/ADR-RES ovarian -38.7% | T-47D breast -38.5% | BT-549 breast -42.6% | MCF7 breast -20.5% | HCC-2998 colon 3.49%

CN(C)CC(O)c1ccc(/C=C/c2ccc(Cl)cc2)cc1 (stereo not drawn)
inactive: OVCAR-4 ovarian 25.2% | SK-OV-3 ovarian 52.8% | T-47D breast 30.9% | BT-549 breast 78.8%
active: SR leukemia -38.8% | RPMI-8226 leukemia -8.89% | OVCAR-8 ovarian -34.2% | OVCAR-5 ovarian 2.11% | IGROV1 ovarian -57.8% | OVCAR-3 ovarian -64.8% | HS 578T breast -26.3% | NCI/ADR-RES ovarian 5.74% | MDA-MB-435 melanoma -48.2% | SW-620 colon -68.7% | MCF7 breast -81.6% | HCT-116 colon -58.3% | HCC-2998 colon -69% | KM12 colon -91.5%

O=C1c2ccccc2CCC12OC2c1cn(-c2ccccc2)nc1-c1ccc(Cl)cc1 (stereo not drawn)
inactive: SR leukemia 70.4% | RPMI-8226 leukemia 81.3% | OVCAR-8 ovarian 94.5% | OVCAR-5 ovarian 111% | OVCAR-4 ovarian 99.2% | SK-OV-3 ovarian 111% | IGROV1 ovarian 95.1% | OVCAR-3 ovarian 115% | HS 578T breast 93.3% | NCI/ADR-RES ovarian 102% | T-47D breast 93.1% | BT-549 breast 126% | MDA-MB-435 melanoma 100% | SW-620 colon 95.6% | MCF7 breast 87.7% | HCT-116 colon 47.4% | HCC-2998 colon 108% | KM12 colon 97.9%

CNC(=O)c1cccc(Cn2nc(C)c(NC(=O)c3ccc(COc4ccc(C(F)(F)F)cc4C)cc3)c2C)n1
inactive: SR leukemia 22% | RPMI-8226 leukemia 32.7% | OVCAR-8 ovarian 35.8% | OVCAR-5 ovarian 104% | OVCAR-4 ovarian 37.8% | SK-OV-3 ovarian 74% | IGROV1 ovarian 65.1% | OVCAR-3 ovarian 35.1% | HS 578T breast 87.7% | NCI/ADR-RES ovarian 33.4% | BT-549 breast 22.1% | MDA-MB-435 melanoma 43.2% | SW-620 colon 81.8% | MCF7 breast 21.7% | HCT-116 colon 24.4% | HCC-2998 colon 61.7% | KM12 colon 65.4%
active: T-47D breast 7.54%

COc1cc(/C=C/c2cc(O)c(C(C)=O)c(O)c2)cc2c1O[C@]1(C)CC[C@@H](O)C(C)(C)[C@H]1C2
active: RPMI-8226 leukemia -7.38%
inactive: SR leukemia 29.9% | OVCAR-8 ovarian 67.7% | OVCAR-5 ovarian 89.8% | OVCAR-4 ovarian 90.8% | SK-OV-3 ovarian 66.1% | IGROV1 ovarian 60.3% | OVCAR-3 ovarian 61.4% | HS 578T breast 25.4% | NCI/ADR-RES ovarian 74.2% | T-47D breast 49% | BT-549 breast 22.1% | MDA-MB-435 melanoma 73% | SW-620 colon 69.3% | MCF7 breast 45.3% | HCT-116 colon 45.2% | HCC-2998 colon 75.1% | KM12 colon 53.9%

CCOC(=O)c1cc(C(=O)c2ccc(OC)c(OC)c2)n2ccc(/C=C/c3cc[n+](CC(=O)c4ccc(OC)c(OC)c4)cc3)cc12
inactive: SR leukemia 92.2% | RPMI-8226 leukemia 81.4% | OVCAR-8 ovarian 95.5% | OVCAR-5 ovarian 99.9% | OVCAR-4 ovarian 90.9% | SK-OV-3 ovarian 102% | IGROV1 ovarian 88.6% | OVCAR-3 ovarian 102% | HS 578T breast 102% | NCI/ADR-RES ovarian 98.6% | T-47D breast 89.9% | BT-549 breast 96.6% | MDA-MB-435 melanoma 99.4% | SW-620 colon 96.7% | MCF7 breast 91.1% | HCT-116 colon 89.7% | HCC-2998 colon 98.8% | KM12 colon 100%

CC1(C)c2[nH]c3ccccc3c2C[C@]2(C)[C@H]3C(=O)C=C4[C@@H]5C[C@@](C)(C(N)=O)CC[C@]5(C)CC[C@@]4(C)[C@]3(C)CC[C@@H]12
inactive: SR leukemia 45.8% | RPMI-8226 leukemia 42.3% | OVCAR-8 ovarian 75.1% | OVCAR-5 ovarian 93.3% | OVCAR-4 ovarian 54.4% | SK-OV-3 ovarian 71.3% | IGROV1 ovarian 84.4% | OVCAR-3 ovarian 69.9% | HS 578T breast 71.4% | NCI/ADR-RES ovarian 71.2% | T-47D breast 20.3% | BT-549 breast 70.7% | MDA-MB-435 melanoma 83.6% | SW-620 colon 79.4% | MCF7 breast 35.3% | HCT-116 colon 46.3% | HCC-2998 colon 79.2% | KM12 colon 67.5%

COc1cc2c(=O)n(CCN(C)C)c3c4cc5c(cc4ccc3c2cc1OC)OCO5
active: SR leukemia 2.29% | RPMI-8226 leukemia -27.7% | OVCAR-5 ovarian -17.5% | OVCAR-4 ovarian 5.11% | SK-OV-3 ovarian -5.08% | IGROV1 ovarian -16% | OVCAR-3 ovarian -41.9% | HS 578T breast 9.24% | NCI/ADR-RES ovarian 2.87% | T-47D breast -20.5% | BT-549 breast 1.42% | MDA-MB-435 melanoma -65.4% | SW-620 colon -17.9% | MCF7 breast 7.27% | HCT-116 colon -7.98% | HCC-2998 colon -58.1% | KM12 colon -25.2%
inactive: OVCAR-8 ovarian 11.4%

Source: PubChem BioAssay (NCI)
